Screen size: about 380,000 compounds; about 4,000 (1.1%) were called active. Roughly 3% stayed inconclusive and do not appear here. What follows is part of a selection rich in actives, with near analogues and random picks from the rest. Unmarked numbers belong to inactive results. The call rests on the fitted dose curve; in most records, active means well fitted activation curve with a large enough effect; inconclusive means small, poorly fitted or top-dose-only effect; inactive means no such curve, though single readings can be large or run the other way.
Potency means the concentration at half of the fitted maximal effect.

This experiment can be described thus: qHTS Assay to Identify Small Molecule Activators of BRCA1 Expression. Further: nearly all actives have a fitted effect of over 80% in size. Conditions: MCF7-BRCA1-FFLuc reporter, luminescence, 48 h; series mostly up to 46.1 µM; activation: at the top concentration. The essentials: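 MCF7-BRCA1-FFLuc, 2000 cells/well; 2 h attach, 37 °C/5% CO2; compound 48 h; luciferase substrate 15 min; luminescence end-point. Norm. to genistein 10 microM max activation and DMSO; concentration-response curves fitted.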
In general terms: In qHTS, concentration-response curves come from the screen itself.
For the compound `Cn1cc([N+](=O)[O-])c(C(=O)Nc2ccc3c(c2)OCCO3)n1`, the “activation” value was 78.5%.

On to `Fc1cccc(Cc2c(-c3ccc(Cl)cc3)nc3ccc(Cl)cn23)c1`, for which the “activation” value is 18%. Same read-out and setting: the figure for `O=C(COc1ccccc1Cl)N1CCCCCCC1` is 33.8%; for `O=C(COc1ccccc1C(=O)Nc1ccccc1)Nc1cccc(F)c1` it is -25.4%; for `CN(C)C1=C2C=CC=CC2/C(=C2/C=Cc3ccccc32)C=C1` (stereo not given) it is -38.7%. For the compound `O=C(c1cnn(-c2ccc(F)cc2)c1-n1cccc1)N1CCN(c2ccc(F)cc2)CC1`, the “activation” value was -11.3%. Same read-out and setting: the figure for `CCN(CC)C(=O)c1nc[nH]c1C(=O)N(C)Cc1ccccc1` is 5.79%. For `Cc1ccc(OCc2cc(C(=O)N(C)CCn3ccnc3C)no2)cc1C`, the “activation” value was 33.8%.

Turning to `O=C(CSc1ccccc1)Nc1nnc(/C=C/c2ccccc2)s1`, the “activation” value was 70.1%. On to `CCOc1ccc(NC(=O)Nc2cc(C)on2)cc1`, for which the Potency is 7.94 µM (active). Take `CC(O)c1ccc(OCCN(C)c2ccccn2)cc1` (stereo not given): the Potency is 11.2 µM (active).

On to `CCCCCn1c(CCCNC(=O)c2ccccc2OC)nc2ccccc21`, for which the “activation” value is -19.4%. On to `CC(C)Oc1ccc(CNC(=O)C2CCN(c3nc4ccccc4n(C)c3=O)CC2)cc1`, for which the “activation” value was -1.95%. As to `CCC(=O)Nc1ccc(C(=O)Nc2cccc(OC)c2)cc1`, the Potency was 12.6 µM (active). Turning to `O=C(NC(=S)Nc1ccc(Cl)cc1Cl)C1CC1`, the Potency is 3.16 µM (active). For the compound `COc1ccc(NC(=O)c2cnc(Nc3ccc(C)c(Cl)c3)c3ccccc23)cc1OC`, the “activation” value was -4.92%. Still for that read-out and setting: the figure for `Cn1c(=O)c2sccc2n2c(CCC(=O)NCc3ccccc3Cl)nnc12` is 0.707%; for `CCc1ccc2nc(Nc3ncc(C(C)=O)c(C)n3)nc(C)c2c1` it is 0.142%; for `O=C1N/C(=N\N=C\c2ccco2)SC1Cc1ccc(F)cc1` (stereo not given) it is -4.99%. The same measure, in the same setting: the figure for `CCCN(C(=O)Cn1cc(S(=O)(=O)N2CCN(c3ccccc3F)CC2)c2ccccc2c1=O)c1cccc(C)c1` is -2.67%. Turning to `Cc1ccc(S(=O)(=O)N2CCCCC2)cc1NC(=O)c1cccnc1`, the “activation” value was -7.67%.

In the case of `Cc1cccc(-c2nnc(SC(C)C(=O)Nc3ccccc3)n2C)c1` (stereo not given), the “activation” value is 117%.

In the case of `O=C(Cn1ncc(N2CCCC2)c(Br)c1=O)c1ccc(Cl)cc1`, the Potency was 1.41 µM (active).

`Cc1ccc2[nH]cc(CCCN3C(=O)c4ccccc4C3=O)c2c1`: the “activation” value is 43.5%. Still for that read-out and setting: the figure for `NS(=O)(=O)c1ccc(NC(=O)CSc2nnc3c(n2)[nH]c2ccccc23)cc1` is 0%; for `Cc1ccc2c(c1)c1c(c(=O)n(-c3ccccc3)c(=O)n1CC(=O)c1ccc(Cl)cc1)n2C` it is 3.56%.

Turning to `Cc1ccc(S(=O)(=O)n2nc(-c3ccc(Cl)cc3)nc2NCc2ccccc2)cc1`, the “activation” value is 2.77%. Turning to `CCc1c(C)sc(NC(=O)c2cccs2)c1C(N)=O`, the Potency was 3.55 µM (active).

On to `COc1ccc(NC(=O)CSc2nnc(-c3nnn(-c4ccc(F)cc4)c3C)o2)cc1`, for which the “activation” value is 4.5%. As for `N/C(=N\OC(=O)CCC1CCCCC1)c1ccccn1`, the Potency was 7.94 µM (active). For the compound `CCN(CC)c1ccc(/C=C/c2c(C)cnc3ccc(C)cc23)cc1`, the “activation” value is -54.5%. The same measure, in the same setting: the figure for `O=C(N/N=C/c1cccc([N+](=O)[O-])c1)C1CC(=O)N(c2ccc(Br)cc2)C1` (stereo not given) is -32.2%; for `Cc1nc2c(-c3ccccc3)c(C)nn2c(C)c1CCC(=O)NCCc1ccccc1` it is -22.8%. For the compound `CCOc1n[nH]c(-c2ccccc2)n1`, the “activation” value was 7.24%. Regarding `COc1ccc(Cn2c(=O)n(-c3ccccc3C)c(=O)c3c4c(sc32)CN(C(C)=O)CC4)cc1`, the “activation” value is -6.11%. Turning to `COc1ccc(-c2nc3nc(C)cc(C)n3c2Nc2c(C)cccc2C)cc1`, the “activation” value is -20.3%. On the same count and under the same terms, the figure for `COc1ccc2cc(-c3nc(Cl)c4c5c(sc4n3)CC(C)CC5)c(=O)oc2c1` (stereo not given) is 29.2%.

As to `CCOC(=O)c1cccc(NC(=O)c2cc(S(=O)(=O)N3CCCC(C)C3)cn2C)c1` (stereo not given), the “activation” value is -55.3%.

For the compound `COc1ccc(-c2nn3c(=O)cc(CN4CCN(C(=O)c5ccc(OC)c(OC)c5)CC4)nc3s2)cc1`, the “activation” value is 0%. On the same count and under the same terms, the figure for `CC(=O)c1ccc(Nc2nc(C(N)c3ccccc3)cs2)cc1` (stereo not given) is 18.7%.

For the compound `COc1ccc(CNC(=O)c2cc3c(s2)-c2ccccc2OC3)cc1`, the “activation” value was 18.4%. Take `Cc1cccc(NC(=O)Cn2c(=O)n(CCC(C)C)c(=O)c3cccnc32)c1`: the “activation” value was -3.64%.

Consider `CC(C)(C)C1CCC(NC(=O)c2cnn3c2NC(=C2CC2)C=C3C(F)F)CC1` (stereo not given), for which the “activation” value is -51.7%. Consider `COC(=O)c1ccc(CSc2nncn2N)cc1`, for which the “activation” value is 4.18%. Take `CCOCCc1nn2c(=O)cc(COC(=O)CNC(=O)c3ccc(C(C)(C)C)cc3)nc2s1`: the “activation” value is 6.51%. As for `OC(c1nnc(-c2ccccc2)o1)c1cccs1` (stereo not given), the Potency was 11.2 µM (active).

On to `COc1ccccc1C(=O)Nn1cnnc1`, for which the “activation” value was -5.05%. Take `COc1ccc(C2NC(=O)N(C)C3=C2C(=O)N(c2ccc(C(=O)O)cc2)C3)cc1` (stereo not given): the “activation” value was 8.52%. Still for that read-out and setting: the figure for `COc1ccc(-c2cc(-c3ccccc3)nc3c2COc2ccc(Cl)cc2-3)cc1` is 13.1%.

In the case of `COc1ccc(NC(=O)Nc2ccc3nsnc3c2)cc1`, the Potency was 2.51 µM (active). Same read-out and setting: the figure for `CC(=O)Nc1ccc(C=Cc2ccc([N+](=O)[O-])cc2)cc1` is 1.78 µM (active). On to `CC(C)CNC(=S)NNC(=O)c1nn(C)cc1Cl`, for which the “activation” value is 7.17%. `N#CC(=C1SC=CS1)c1nc(-c2ccccc2)cs1`: the “activation” value was 0.115%. On the same count and under the same terms, the figure for `Cc1nn(C)cc1C(=O)NNC(=S)Nc1ccc(Cl)cc1` is 0.773%. Still for that read-out and setting: the figure for `Cc1ccc(-c2nn3c(=O)cc(CN4CCN(C(=O)Nc5cccc(C(F)(F)F)c5)CC4)nc3s2)cc1` is 0.612%.

(Values after PubChem BioAssay AID624202 (National Center for Advancing Translational Sciences (NCATS), 2012).)
